Screen size: about 38,000 compounds; about 1,200 (3.2%) showed an effect of 50% or more. The median lay at about -58%. The full list was thinned out, with strong results kept by preference.
tested on: Plasmodium falciparum; experiment: Calibr Malaria Delayed Death Assay SOP; format: functional, organism-based; parameters: scale not given: in the data most compounds retested in dose-response had high values; conditions: concentration 4.99e-06 (unit not given; other assays of the set use mol/L)

| SMILES | Percent Effect [%] |
| --- | --- |
| FC(F)Oc1ccccc1CN1CCCC(c2nccn2CC2CC2)C1 (stereo unspecified) | 86.3 |
| CN1CCC(N(Cc2ccco2)S(=O)(=O)c2cc(Br)ccc2Br)CC1 | 75.01 |
| O=C(CCc1nnc2ccccn2c1=O)NCc1cccnc1 | -35.93 |
| CC(C)Nc1ncnc2c1CCN(C(=O)CC1CCCC1)CC2 | -30.46 |
| CCC(=O)N(CCN(C)C)Cc1ccc(F)c(F)c1 | 39.58 |
| CCc1[nH]c2ccc(CNC(=O)c3cnc(N)nc3C)cc2c1C | -136.6 |
| CC(CNS(=O)(=O)CCCC#N)c1ccsc1 (stereo unspecified) | -35.87 |
| CCc1nc(CC2CN(c3ncnc4sc(C)c(C)c34)CCO2)no1 (stereo unspecified) | -116.3 |
| Cc1cnn(C2CN(CC(=O)NCc3ccccn3)C2)c1 | -188.5 |
| CC(C)Cc1noc(C2CCCN(C(=O)CCc3cnn(C)c3)C2)n1 (stereo unspecified) | -27.67 |
| Cc1cncc(C2CCCN(C(=O)c3cn(C)nc3C)C2)n1 (stereo unspecified) | -35.12 |
| Cc1nn(C)c(Cl)c1C1CCCN1C(=O)c1ccnn1C (stereo unspecified) | -125.5 |
| NC(=O)c1ccc(N2CCCCC2)c(NC(=O)c2cc(Br)ccc2Cl)c1 | -37.22 |
| Cc1cccc(NC(=O)CN2C(=O)CC(C)(C)c3ccccc32)n1 | -54.59 |
| CC(=O)Nc1ccc2nc(CN(C)Cc3noc(C)n3)ccc2c1 | -81.21 |
| Cc1cccc(-n2nnnc2C(C)(C)Nc2ccccc2C)c1 | -66.56 |
| c1cc(-c2cnccn2)cc(-c2ccn(CCCN3CCCCC3)n2)c1 | 18.71 |
| Cn1cnnc1CNC(=O)C1CCCN(Cc2cccc(F)c2)C1 (stereo unspecified) | -147.7 |
| O=C(NCc1cc2n(n1)CCCNC2)c1cn2cc(Cl)ccc2n1 | -49.2 |
| Cc1nc[nH]c1CN1CCC(C2CCN(CCc3ccccc3)C2)CC1 (stereo unspecified) | 9.569 |
| CCn1cncc1C1CC(=O)Nc2c1c(C)nn2-c1ccc(C)cc1 (stereo unspecified) | -199.9 |
| Cc1cc(Cl)ccc1S(=O)(=O)NCC(C)N1CCN(C)CC1 (stereo unspecified) | 73.33 |
| CC1CCN(CCNC(=O)c2ccn(-c3ccccc3)n2)CC1 | 21.68 |
| Cc1noc(CN(C)C2CCCN(Cc3noc(C4CC4)n3)C2)n1 (stereo unspecified) | -141.9 |
| Cc1[nH]ncc1C(=O)NCC(CO)Cc1ccc(Cl)cc1 (stereo unspecified) | -37.01 |
| COc1ccc(C(C)N2CCC(CO)CC2)cc1Cl (stereo unspecified) | -19.12 |

| SMILES | Percent Effect [%] |
| --- | --- |
| c1ccc(Cn2cccn2)c(CN2CCCCC2CCn2ccnc2)c1 (stereo unspecified) | 62.85 |
| CN(C)C(=O)CO[C@H]1CN(Cc2ccoc2)[C@@H]2COC[C@H]12.O=C(O)C(F)(F)F | -8.838 |
| CC(=O)N1CCC(c2nc3ccc(-c4ccnn4C)cn3n2)CC1.O=C(O)C(F)(F)F | -57.67 |
| Cn1nc(CN2CCCC2)c2c1CN(CC1CC1)CC2.O=C(O)C(F)(F)F.O=C(O)C(F)(F)F | -21.27 |
| O=C(O)C(F)(F)F.O=C(O)C(F)(F)F.O=C(O)C(F)(F)F.OCCN1CCC2(CC1)CC(NCc1ccccn1)c1ccccc1O2 (stereo unspecified) | 70.8 |
| COc1ccccc1CC1CCCN(CCN2CCOC2=O)C1 (stereo unspecified) | 47.59 |
| N#CCCSc1nnc(Cc2ccccc2F)o1 | 0.1656 |
| CCN1CCC(N2C[C@@H](C(=O)O)[C@H](c3cccc(OC)c3)C2)CC1 | -103.5 |
| Cc1nc(NCCC23CCCN2CCC3)cc(C2CCCNC2)n1 (stereo unspecified) | -30.47 |
| Cc1noc(C2CCC3(CCN(C(=O)c4ccnnc4)CC3)O2)n1 (stereo unspecified) | -55.26 |
| COc1cccc(CCC2CCCN(C(=O)c3ccccn3)C2)c1 (stereo unspecified) | -27.65 |
| CC(CC(=O)N1CCCN(Cc2cscn2)CC1)n1cccc1 (stereo unspecified) | 4.954 |
| CCS(=O)(=O)N1CCC(Oc2ccc(C#N)cc2)CC1 | -74.03 |
| COc1cnc(N2CCN(C)CC2)nc1-c1ccnn1C | -14.56 |
| O=C(C1CCOCC1)N1CCC2(CCN(Cc3nccs3)CC2)CC1.O=C(O)C(F)(F)F | -69.08 |
| O=C(COc1coc(CN2CCCCC2)cc1=O)Nc1cccc(Cl)c1 | -36.85 |
| Cl.Cl.Cn1cnc2c(N3CCCC3)nc(C3CCNCC3)cc21 | -34.14 |
| CNC(=O)C1CCN(Cc2nc(-c3ccc(SC)cc3)oc2C)C1 (stereo unspecified) | -104 |
| Fc1ccc(OCc2nnc([C@H]3CCN(Cc4ccccn4)C3)o2)cc1 | -10.02 |
| Fc1ccc(CN2CCOC(Cn3cncn3)C2)c2ncccc12 (stereo unspecified) | -95.84 |
| Cc1cc(S(=O)(=O)N2C[C@H](C3CC3)[C@@H](N)C2)c(C)s1 | 85.63 |
| Cc1csc(CNC(=O)N2CCN(Cc3ccco3)CC2)n1 | -96.64 |
| O=C(C1CC=CC1)N1C[C@H]2CN(Cc3ccncc3)C(=O)[C@H]2C1.O=C(O)C(F)(F)F | -118.6 |
| CCC(NC(=O)CNCC(F)(F)F)c1cc(F)ccc1F (stereo unspecified) | -157 |
| COc1ccc(NC(=O)N(CCO)Cc2ccsc2)cc1 | -36.74 |
| CCN1C[C@H]2[C@@H](C1)N(S(=O)(=O)c1ccccc1)CC[C@H]2OC.O=C(O)C(F)(F)F | 60.81 |

| SMILES | Percent Effect [%] |
| --- | --- |
| CC1(C)CN(CCC(=O)NCc2cccc(Cl)c2)CC[C@]1(C)O | 51.99 |
| CC(C)c1nc(C2CCCN2Cc2ccon2)no1 (stereo unspecified) | -96.31 |
| COC[C@@H]1CC[C@H]2[C@H](CCN2S(=O)(=O)c2cccc(F)c2)O1 | -8.99 |
| CC(O)CN1CCC(CNCc2cccc(OC(C)C)c2)CC1 (stereo unspecified) | 61.47 |
| Cc1ccc(CN2Cc3nccn3CC(CN(C)C)C2)s1.O=C(O)C(F)(F)F.O=C(O)C(F)(F)F (stereo unspecified) | -55.03 |
| CO[C@H]1CCN(c2nnc(C)s2)C[C@@H]1Cc1ccccc1.O=C(O)C(F)(F)F | -43.17 |
| COc1ccc(N2CCN(C(=O)CCc3n[nH]c(C)n3)CC2=O)cc1 | -47.6 |
| CC(O)CN1CCC(CN(C)CC(=O)NC(C)C)CC1 (stereo unspecified) | -132.6 |
| CCc1nc(CN(C)C(=O)c2ccc(OCCCOC)nc2)cs1 | -70.62 |
| CC(CN1CCOC1=O)NC(=O)c1cccc2cc[nH]c12 (stereo unspecified) | -144.8 |
| CC(=O)c1cccc(S(=O)(=O)NCCNC(=O)c2snnc2C)c1 | -10.04 |
| Clc1ccc(C2(NCc3noc(C4CC4)n3)CCOCC2)cc1 | -1.957 |
| CCc1cnc(N)nc1N1CCCC2(CCOCC2)C1 | -153.3 |
| Cc1nc(N2CCCC2)nc2c1CN(C(C)C)CC2.O=C(O)C(F)(F)F | -39.09 |
| Cn1cc(CN2CCOC3(CCCN(c4cccc(F)c4)C3)C2)cn1.O=C(O)C(F)(F)F.O=C(O)C(F)(F)F (stereo unspecified) | -10.6 |
| CC(C)(C)C1CC(=O)Nc2c1cnn2Cc1ccco1 (stereo unspecified) | -56.11 |
| CC(C)n1nc(CN(C)C)c2c1CN(CC1CC1)CC2.O=C(O)C(F)(F)F.O=C(O)C(F)(F)F | -96.94 |
| Cn1cc(N2CCC3(CCCN(Cc4ccoc4)C3)C2=O)cn1 (stereo unspecified) | -100.7 |
| Cc1cc(C2CCCN(Cc3nnc(Cc4ccccc4)o3)C2)n[nH]1 (stereo unspecified) | -117.5 |
| O=C(O)C(F)(F)F.c1cnc(N2CCCC3(CCN(CC4CCC4)C3)C2)nc1 (stereo unspecified) | 51.49 |
| O=C(O)C(F)(F)F.O=C(O)C(F)(F)F.c1cc2c(cc1CN1C[C@@H]3COC[C@@H](N4CCCC4)[C@@H]3C1)OCO2 | 41.71 |
| CC(C)NC1CC2(CCNCC2)c2cc(F)ccc21.Cl.Cl (stereo unspecified) | 6.754 |
| CCN1CCC(CNCc2cc(OC)ccc2OC)C1 (stereo unspecified) | 56.22 |
| Cc1cc(Cl)cc(C)c1CNC1CCN(CC(=O)N(C)C)CC1 | 52.71 |
| Cc1cc2n(n1)CC(CNC1CCN(C(=O)c3ccco3)CC1)CN2 (stereo unspecified) | -80.47 |
| CS(=O)(=O)N1CCC2(CC1)CC(NCc1ccccn1)c1ccccc12 (stereo unspecified) | 1.106 |

| SMILES | Percent Effect [%] |
| --- | --- |
| CO[C@@H]1CCN(Cc2cccc(C)n2)[C@@H]2CN(Cc3ccncc3)C[C@@H]21.O=C(O)C(F)(F)F.O=C(O)C(F)(F)F.O=C(O)C(F)(F)F.O=C(O)C(F)(F)F | 30.62 |
| Cn1cc(CNC2CCCOc3c2ccc2ccccc32)cn1 (stereo unspecified) | 61.58 |
| CCn1cc(CN2CCCC(COc3ccc(F)cc3)C2)cn1 (stereo unspecified) | 75.3 |
| Cc1cc(C)c2nc(C)cc(C(=O)NC(C)c3nnn[nH]3)c2c1 (stereo unspecified) | -3.579 |
| CN(C)C(=O)CN1CCc2ncnc(C3CC3)c2CC1 | -29.69 |
| c1ccc(Cn2cc(CNc3ncnc4c3CCNCC4)cn2)cc1 | -75.72 |
| Cc1ccc(O)c(CNC2CCc3nc(C)nn3C2)n1 (stereo unspecified) | -50.72 |
| Fc1ccc(CN2CCC3(CCCN(c4nncs4)C3)C2)cc1.O=C(O)C(F)(F)F (stereo unspecified) | -107.3 |
| Cc1[nH]c2ccc(CNC3CCN(Cc4ccccn4)CC3)cc2c1C | 93.27 |
| CN(CCO)CC1COCCN1C(=O)C1CCCCC1.O=CO (stereo unspecified) | -110.9 |
| Cc1cnc(N2CCC3(CC2)CN(Cc2cccs2)CCO3)nc1.O=C(O)C(F)(F)F.O=C(O)C(F)(F)F | -40.39 |
| Nc1nc2c(c(N3CCCC(c4nnc5ccccn45)C3)n1)CCNC2 (stereo unspecified) | 84.29 |
| c1cncc(-c2ccc3c(c2)CCC32CCNCC2)c1 | 86.19 |
| CCCN(C)CC1CCN(c2ccc(Br)c(C)n2)C1 (stereo unspecified) | 72.9 |
| O=C(O)C(F)(F)F.c1cncc(-c2ccc3c(c2)C2(CC3)CCN(c3nncs3)CC2)c1 | 21.42 |
| O=C(c1scc2c1OCCO2)N1CCOC(Cc2cccc(F)c2)C1 (stereo unspecified) | -44.17 |
| Cc1ccc(NC2CCN(C(=O)COC3CCCC3)CC2)nn1 | -115.6 |
| COCCN(Cc1sccc1C)C(=O)COc1ccccc1O | -70.17 |
| CC(C)Oc1ncnc2c1CCN(Cc1ccoc1)CC2.O=C(O)C(F)(F)F | 29.43 |
| CCC1COCCN1C(=O)NCc1nccn1CCc1ccccc1 (stereo unspecified) | -72.5 |
| CCN(CC)C(=O)COc1ccnc2cc(OC)ccc12 | -91.77 |
| COCCn1ccnc1C1CCCN(c2cc(OC)nc(N)n2)C1 (stereo unspecified) | -62.62 |
| COc1ccc(CCC(C)Nc2cccc(SC)c2)cc1 (stereo unspecified) | -91.4 |
